Counter-ions that a name gives are not always drawn. Like-named read-outs stand apart in the source and are kept apart here. Screen size: about 5,300 compounds; about 130 (2.5%) showed an effect of 50% or more. The list comes from a sample in which strong results are over-represented; it also holds similar structures and randomly drawn compounds.
Test system: M. mycetomatis strain mm55
Conditions: primary screen, metabolic activity vs growth control, 96 h, 2 µM, inhibitor
[1] = Madurella mycetomatis metabolic activity at 2µM (%)

Row | Structure (SMILES) | % viability [%] | % viability [1] [%]
1 | C[N+]1(C)CCC(OC(=O)C(c2ccccc2)c2ccccc2)CC1 [ONC0003592, 4damp] | 92.53 | –
2 | O=C(Nc1cc(C(F)(F)F)cc(C(F)(F)F)c1)c1cnc(Cl)nc1C(F)(F)F [ONC0001396, sp100030] | 126.3 | –
3 | Nc1nc(=O)n([C@H]2C[C@H](O)[C@@H](CO)O2)cc1F [ONC0004119, 5fluoro2deoxycytidine] | 7.324 | –
4 | O=C(C[C@H]1NCCC[C@@H]1O)Cn1cnc2cc(Br)c(Cl)cc2c1=O (racemic) [ONC0004939, halofuginone] | 90.07 | –
5 | COc1cccc(/C=N/C=N/c2cccc(OC)c2)c1 [ONC0002505, dmeob] | 75.27 | –
6 | O=C(O)c1cc(/N=N/c2ccc(S(=O)(=O)Nc3ccccn3)cc2)ccc1O [ONC0000599, sulfasalazine] | 109.1 | –
7 | CCCCCCCCCCCCCCCC(=O)OC[C@H](O)[C@H]1OC(=O)C(=O)C1O (stereo partly drawn) [ONC0004072, ascorbyl palmitate] | 135.5 | –
8 | COc1ccc(C2Sc3ccccc3N(CCN(C)C)C(=O)C2OC(C)=O)cc1 (stereo not drawn) [ONC0005348, diltiazem hydrochloride] | 61.39 | –
9 | Nc1ncnc2c1c(-c1cccc(OCc3ccccc3)c1)cn2C1CC(CN2CCCC2)C1 (stereo in doubt) [ONC0000263, nvpadw742] | 57.9 | –
10 | CC(C(=O)O)c1ccc2c(c1)Cc1ccccc1-2 (stereo not drawn) [ONC0003773, cicloprofen] | 135.8 | –
11 | C[C@@H](O[C@H]1OCCN(Cc2nc(O)n(P(=O)(O)O)n2)[C@H]1c1ccc(F)cc1)c1cc(C(F)(F)F)cc(C(F)(F)F)c1 [ONC0004322, fosaprepitant dimeglumine salt] | 108.4 | –
12 | CCC(=O)NO [ONC0002308, zami633] | 45.69 | –
13 | C[C@]12CCC(=O)C=C1CCC1C2C(=O)C[C@@]2(C)C1CC[C@]2(O)C(=O)CO (stereo partly drawn) [ONC0005338, cortisone] | 64.83 | –
14 | CC(=O)OC1[C@@H](N2CC[N+](C)(C)CC2)C[C@H]2[C@@H]3CC[C@H]4C[C@H](OC(C)=O)[C@@H](N5CC[N+](C)(C)CC5)C[C@]4(C)[C@H]3CC[C@]12C (stereo partly drawn) [ONC0001992, pipecuronium] | 103.5 | –
15 | O=C(CCCCCCC(=O)NO)NO [ONC0001756, sbha] | 85.39 | –
16 | C[C@H]1COC2=C1C(=O)C(=O)c1c2ccc2c1CCCC2(C)C [ONC0001081, cryptotanshinone] | 49.66 | –
17 | O[C@H](CNC[C@@H](O)[C@H]1CCc2cc(F)ccc2O1)[C@@H]1CCc2cc(F)ccc2O1 [ONC0004039, nebivolol hydrochloride] | 98.08 | –
18 | NC(=O)c1nc(F)c[nH]c1=O [ONC0003386, favipiravir] | 85.13 | –
19 | CN1CCN(C(=O)C2C(C(=O)O)[C@@H]3CC[C@H]2O3)CC1 (stereo partly drawn) [ONC0001871, lb100] | 109.3 | –
20 | O=C(NCCN1CCC2(CC1)C(=O)NCN2c1cccc(F)c1)c1ccc(F)c(F)c1 [ONC0004390, ml298] | 135.4 | –
21 | CC(=O)[C@]1(O)Cc2c(O)c3c(c(O)c2[C@@H](O[C@H]2C[C@H](N)[C@H](O)[C@H](C)O2)C1)C(=O)c1ccccc1C3=O [ONC0004533, idarubicin hcl] | 43.23 | –
22 | CCN(CC)CCNC(=O)COc1ccc(OC)cc1 [ONC0000676, mefexamide hydrochloride] | 93.51 | –
23 | NC[C@@H]1O[C@H](O[C@H]2[C@@H](O)[C@H](O[C@@H]3[C@@H](O)[C@H](N)C[C@H](N)[C@H]3O[C@H]3O[C@H](CO)[C@@H](O)[C@H](O)[C@H]3N)O[C@@H]2CO)[C@H](N)[C@@H](O)[C@@H]1O [ONC0005310, paromomycin] | 134.8 | –
24 | CCCCCCCCCCCC1=C(O)C(=O)C=C(O)C1=O [ONC0001079, embelin] | 49.47 | –

Row | Structure (SMILES) | % viability [%] | % viability [1] [%]
25 | O=C1OC2(c3cc(I)c(O)c(I)c3Oc3c2cc(I)c(O)c3I)c2c(Cl)c(Cl)c(Cl)c(Cl)c21 [ONC0002798, rose bengal sodium salt] | – | 83.07
26 | O=C(O)c1ccccc1Nc1cccc(OCc2ccc3ccccc3n2)c1 [ONC0001414, sr2640] | 39.31 | –
27 | O=c1[nH]c2ccccc2n1C1CCN(CCCC(c2ccc(F)cc2)c2ccc(F)cc2)CC1 [ONC0000675, pimozide] | 106.9 | –
28 | COc1ccc(Nc2nccc(NCCO)n2)cc1 [ONC0000720, cardiogenolc] | 79.31 | –
29 | CC[C@H](C)[C@@H]([C@@H](CC(=O)N1CCC[C@H]1[C@H](OC)[C@@H](C)C(=O)N[C@@H](Cc1ccccc1)c1nccs1)OC)N(C)C(=O)[C@@H](NC(=O)[C@H](C(C)C)N(C)C)C(C)C [ONC0003667, dolastin10] | 74.88 | –
30 | N[C@H](Cc1c[nH]cn1)C(=O)O [ONC0001939, dhistidine] | 75.44 | –
31 | CC(=O)OCC(=O)[C@@]1(O)[C@@H](C)CC2C3CCC4=CC(=O)C=C[C@]4(C)[C@@]3(F)[C@@H](O)C[C@@]21C (stereo partly drawn) [ONC0004050, betamethasone acetate] | 111.9 | –
32 | Cc1ccc2c(Br)cc(Br)c(OC(=O)c3ccccc3)c2n1 [Broxaldine] | 3.407 | –
33 | Cc1cc(O)c2c(c1)C(=O)c1cc(O)cc(O)c1C2=O [ONC0004997, emodin] | 57.84 | –
34 | OC[C@H]1O[C@H](O[C@H]2O[C@H](CO)[C@@H](O)[C@H](O)[C@H]2O)[C@H](O)[C@@H](O)[C@@H]1O [ONC0003487, trehalose] | 42.59 | –
35 | NC[C@H]1O[C@H](O[C@H]2C(O[C@@H]3O[C@H](CO)[C@@H](O)[C@H]3O)[C@@H](O)[C@H](N)C[C@@H]2N)[C@H](N)[C@@H](O)[C@@H]1O (stereo partly drawn) [ONC0002301, ribostamycin sulfate] | 111.7 | –
36 | FC(F)(F)Oc1ccc2[nH]c(-c3ccc(OCCOCCOc4ccc(-c5nc6cc(OC(F)(F)F)ccc6[nH]5)nc4)cn3)nc2c1 [ONC0000980, ai1049] | 83.7 | –
37 | Cc1cn([C@H]2O[C@@H](CO)[C@H](O)[C@@H]2F)c(=O)[nH]c1=O [ONC0004549, clevudine levovir] | 61.35 | –
38 | c1ccc(C(O[C@@H]2CCCN(CCc3ccc4c(c3)OCO4)C2)c2ccccc2)cc1 [ONC0003094, zamifenacin] | 77.83 | –
39 | Nc1ncn([C@H]2C[C@H](O)[C@@H](CO)O2)c(=O)n1 [ONC0003115, decitabine] | 79.17 | –
40 | CC(=O)[C@H]1CC[C@H]2[C@@H]3CC=C4C[C@@H](O)CC[C@]4(C)[C@H]3CC[C@]12C [ONC0003199, pregnenolone] | 77.25 | –
41 | C[C@@H](NCCc1ccc(O)cc1)[C@@H](O)c1ccc(O)cc1 (racemic) [ONC0000689, ritodrine hydrochloride] | 122.8 | –
42 | O=C(Nc1cccc(Cl)c1)c1ccccn1 [ONC0004653, vu 0364770] | 68.57 | –
43 | CCCCCCCCCCCCOS(=O)(=O)O [ONC0002181, sodiumdodecylsulfate] | – | 96.71
44 | Cc1oc2nc3c(c(NC(=O)CN4CCCC4=O)c2c1C)CCCC3 [ONC0001218, coluracetam] | 81.81 | –
45 | CCCCn1c(-c2ccccc2)nc(-c2ccccc2)c1CN(Cc1ccc2c(c1)OCO2)Cc1ccc2c(c1)OCO2 [ONC0002511, ndt9513727] | 38.93 | –
46 | O=C(CCCN1CCC2(CC1)C(=O)NCN2c1ccccc1)c1ccc(F)cc1 [ONC0000014, spiperone] | 87.63 | –
47 | NC[C@H]1O[C@H](O[C@H]2[C@H](O[C@@H]3O[C@H](CO)[C@@H](O)[C@H]3O)[C@@H](O)[C@H](N)C[C@@H]2N)[C@H](N)[C@@H](O)[C@@H]1O [ONC0001104, ribostamycin sulfate] | 39.68 | –
48 | COc1ccc2[nH]c(C(=O)c3ccccc3)cc2c1 [ONC0001898, d64131] | 78.99 | –

Reference: paper PMC12670160, “A drug-repurposing screen of FDA- and EMA-approved drugs identifies two NF-κB inhibitors active against eumycetoma” (Journal of Antimicrobial Chemotherapy, 2025)
